# Source: the supplement of paper PMC13380429
# Values without a mark were called inactive.
# System: Vero E6 infected with SARS-CoV-2
# Test: inhibition of SARS-CoV-2 cytopathic effect; higher = more antiviral protection, active = above 15
# Details: 48 h
Compound,inhibition of SARS-CoV-2 cytopathic effect (1 nM),inhibition of SARS-CoV-2 cytopathic effect (8.33 nM) [%],inhibition of SARS-CoV-2 cytopathic effect (100 nM) [%],inhibition of SARS-CoV-2 cytopathic effect (833.33 nM) [%],inhibition of SARS-CoV-2 cytopathic effect (10000 nM)
OCCN1CCN(CCCN2c3ccccc3Sc3ccc(Cl)cc32)CC1 [perphenazine],1.39%,1.94,0.83,-2.86,2.67%
CN1[C@@H]2CC[C@H]1C[C@@H](OC(=O)[C@H](CO)c1ccccc1)C2 [hyoscyamine],1.06%,-0.12,0.93,-0.12,-0.51%
NC(=O)c1ncn([C@@H]2O[C@H](CO)[C@@H](O)[C@H]2O)c1N [acadesine],0.23%,2.34,1.8,0.21,-1.3%
O=c1[nH]c2ccccc2n1CCCN1CCN(C(c2ccccc2)c2ccccc2)CC1 [oxatomide],-0.36%,2.61,1.85,1.64,-7.26%
O=C(c1ccccc1)C(O)c1ccccc1 (stereo not given) [benzoin],0.3%,0.27,-1.79,1.45,0.76%
CCCn1c(=O)[nH]c2nc(-c3ccc(S(=O)(=O)O)cc3)[nH]c2c1=O,0.98%,-0.31,-0.83,0.97,0.55%
COc1ccc(C(Cl)=C(c2ccc(OC)cc2)c2ccc(OC)cc2)cc1 [chlorotrianisene],-2.25%,0.16,-0.43,-2.65,5.78%
Cc1ccc(C(=O)Nc2ccc(Oc3cc4cnn(C)c4cc3-c3cn[nH]c3)c(F)c2)c(=O)n1-c1ccc(F)cc1,-0.46%,1.35,-1.01,-1.13,-2.06%
COP(=O)(OC)OC(c1ccc(Cl)cc1)P(=O)(OC)OC (stereo not given) [mifobate],-4.41%,-10.9,-3.08,-2.04,-5%
O=C(O)CCCCCCCC(=O)O [azelaic-acid],24.2% (active),0.49,-0.06,0.7,-3.28%
C=CCC1(CC(C)C)C(=O)NC(=O)NC1=O [butalbital],-0.15%,4.37,2.7,1.69,1.37%
O=C(O)CCc1c(C(=O)O)[nH]c2cc(Cl)cc(Cl)c12,0.7%,2.79,1.68,-2.26,0.81%
FC(F)(F)C(F)(F)C(F)(F)C(F)(F)C(F)(F)C(F)(F)C(F)(F)C(F)(F)Br [perflubron],-0.32%,1.61,1.51,-1.6,0.45%
CC(=O)Oc1ccccc1C(=O)Oc1ccccc1C(=O)O [acetylsalicylsalicylic-acid],-1.51%,0.51,2.44,-0.27,1.17%
S=C=Nc1ccc(N=C=S)cc1 [bitoscanate],-1.75%,0.45,-0.83,0.38,-2.58%
CCCCCCCCCCCCCCCCCCN(CCCCCCCCCCCCCCCCCC)CCCN(CCO)CCO [avridine],-9.9%,-6.98,-5.76,-5.17,-10.1%
CC(C)OC(=O)N1CCC(Oc2ncnc3c2cnn3-c2ccc(S(C)(=O)=O)cc2F)CC1,-4.65%,-1.23,2.78,-0.97,-1.25%
COC1CCN(c2cccc(-c3cc(NC(C)=O)nc(-n4nc(C)cc4C)n3)n2)CC1,0.48%,2.72,2.53,1.74,-0.2%
CCOc1cc(N)c(Cl)cc1C(=O)NCC1CN(Cc2ccc(F)cc2)CCO1 (stereo not given) [mosapride],0.88%,2.99,3.38,2.51,6.25%
Cn1nnc(-c2ccc(-c3ccc(N4C[C@H](CO)OC4=O)cc3F)cn2)n1 [tedizolid],-0.87%,1.38,-1.69,0.43,-0.79%

Compound,inhibition of SARS-CoV-2 cytopathic effect (1 nM),inhibition of SARS-CoV-2 cytopathic effect (8.33 nM) [%],inhibition of SARS-CoV-2 cytopathic effect (100 nM) [%],inhibition of SARS-CoV-2 cytopathic effect (833.33 nM) [%],inhibition of SARS-CoV-2 cytopathic effect (10000 nM)
CC1=C(CCC(=O)O)c2cc3[nH]c(cc4nc(cc5[nH]c(cc1n2)c(C)c5C(C)O)C(C)=C4C(C)O)c(C)c3CCC(=O)O (stereo not given) [hematoporphyrin],0.75%,5,1.48,-0.76,-6.32%
NC(=O)c1nc(Nc2ccccc2)sc1NC(=O)C1CCCCC1,1.69%,3.22,-0.11,-8.95,-4.1%
CCN(CC)CCOc1ccc(/C(=C(\Cl)c2ccccc2)c2ccccc2)cc1 [clomifene],0.1%,1.97,2.27,3.88,21.1% (active)
S=C(NCCc1ccccn1)Nc1ccc(Br)cn1 [trovirdine],2%,2.79,2.61,1.44,0.69%
CCc1nc(-c2cccc(C)c2)c(-c2ccnc(NC(=O)c3ccccc3)c2)s1,1.89%,-0.27,-3.38,-1.52,-4.97%
CC/C(=C(/CC)c1ccc(O)cc1)c1ccc(O)cc1 [diethylstilbestrol],-1.15%,-2.29,-2.18,3.59,6.76%
Cc1cnc(C(=O)O)c[n+]1[O-] [acipimox],-1.88%,-0.46,-1.4,-2.17,-1.06%
CC(=O)Oc1c(C)cc(OCC(O)CNC(C)C)c(C)c1C (stereo not given) [metipranolol],-0.83%,0.56,0.06,-1.66,-3.06%
COc1cc(C)nc(-n2nc(C)cc2OC)n1 [epirizole],1.56%,3.82,-0.67,0.65,-2.64%
CC(=O)Oc1ccc(C(c2ccc(OC(C)=O)cc2)c2ccccn2)cc1 [bisacodyl],0.11%,-1.99,-2.25,1.04,2.49%
N=C1N[C@H]2[C@H](CS[C@H]2CCCCC(=O)O)N1 [2-iminobiotin],-0.5%,1.48,-1.14,-2.01,-2.17%
COc1ccc(S(=O)(=O)Nc2c(C)cc(C)cc2C)cc1,0.3%,-0.36,2.29,2.21,0.94%
CCOC(=O)C1=C(C)NC(C)=C(C(=O)OC)C1c1cccc(Cl)c1Cl (stereo not given) [felodipine],1.65%,3.36,5.39,4.84,1.57%
Cc1cc(Nc2ccc(NC(=O)c3ccc(Nc4ccnc5ccccc45)cc3)cc2)nc(N)n1,-1.09%,0.62,2.48,3.69,20.3% (active)
Cc1ccc(Oc2ccccc2-c2csc(N=C3NCCCN3)n2)c(C)c1 [abafungin],2.5%,1.5,1.28,-1.03,-6.36%
O=C1C[C@@]2(C(=O)N1)C(=O)N(Cc1ccc(Br)cc1F)C(=O)c1cccn12 [ranirestat],0.68%,1.21,2.23,3.78,1.01%
O=C(CCCCC(=O)Nc1c(I)cc(I)c(C(=O)O)c1I)Nc1c(I)cc(I)c(C(=O)O)c1I [iodipamide],-2.81%,-3.21,-1.82,-3.34,0.05%
O=Nc1c(-c2c(O)[nH]c3ccccc23)[nH]c2ccccc12 [indirubin-3-monoxime],0.43%,0.8,1.06,5.66,3.83%
NCC(=O)N1C[C@H](NC(=O)c2ccccc2)C[C@H]1C(=O)O [danegaptide],-2%,-0.68,1.14,-0.88,3.55%
CCCN(CCC)C(=O)C(CCC(=O)OCCCN1CCN(CCOC(=O)Cc2c(C)n(C(=O)c3ccc(Cl)cc3)c3ccc(OC)cc23)CC1)NC(=O)c1ccccc1 (stereo not given) [proglumetacin],-3.43%,-2.43,-2.86,-4.91,-12.6%
